This note sets out measurements from PubChem BioAssay (EPA / NIEHS).

Active and inactive are the calls of the source. Rule for the calls: active = hit-call score of the fitted dose curve at least 0.9, where 1 is the maximum; inactive = score below 0.9.

A short description of this assay: ATG_PPRE_CIS: Attagene CIS-FACTORIAL HepG2 Assay for human Peroxisome Proliferator-activated Response Element (PPRE) (AID 2282958). Conditions: HepG2 PPRE cis-element reporter, Attagene transcription factor profiling; actives raise or lower the signal. The essentials:
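Multiplexed reporter transcription units under cis-regulatory promoters were transfected into HepG2 cells to capture endogenous factor activity. A 24 h incubation preceded RNA isolation and fluorescent RT-PCR fragment analysis.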
For the compound `CC(C)C1(C)N=C(c2ncccc2C(=O)O)NC1=O` (stereo not drawn), the outcome was inactive.

Usually AC50 stands for the concentration at which the activity in the assay is half-maximal. As for `CC(C)=CC1C(C(=O)OCc2coc(Cc3ccccc3)c2)C1(C)C` (stereo not drawn), the AC50 was 11.2 µM (active).

Turning to `CCSC(=O)N1CCCCCC1`, the compound was called inactive.

Regarding `OC(c1ccc(Cl)cc1)(c1ccc(Cl)cc1)C(Cl)(Cl)Cl`, the call was inactive.

For `CCOP(=O)(OCC)Oc1nc(Cl)c(Cl)cc1Cl`, the AC50 is 29.9 µM (active).

Consider `COC(=O)N(C(=O)N1CO[C@@]2(C(=O)OC)Cc3cc(Cl)ccc3C2=N1)c1ccc(OC(F)(F)F)cc1`, for which the compound was classed as inactive.

With `Cc1nc(N(C)C)nc(OC(=O)N(C)C)c1C`, the compound was called inactive.

For the compound `CC(C)N1C(=O)c2ccccc2NS1(=O)=O`, the compound was called inactive.

Consider `Nc1c(Cl)c(Cl)nc(C(=O)O)c1Cl`, for which the compound was classed as inactive.

Consider `COC(=O)NS(=O)(=O)c1ccc(N)cc1`, for which the compound was called inactive.

Take `Cc1cc(C)nc(Nc2ccccc2)n1`: the AC50 was 16.7 µM (active).

On to `O=C(O)c1c(Cl)ccc2cc(Cl)cnc12`, for which the compound was called inactive.

On to `O=C1C2CC=CCC2C(=O)N1SC(Cl)(Cl)Cl` (stereo not drawn), for which the compound was classed as inactive.

As for `Cc1cnc(C2=NC(C)(C(C)C)C(=O)N2)c(C(=O)O)c1` (stereo not drawn), the call was inactive.

Consider `CCCCOCN(C(=O)CCl)c1c(CC)cccc1CC`, for which the compound was classed as inactive.

As for `COP(=O)(OC)O/C(C)=C/C(=O)N(C)C`, the call was inactive.

For `Cc1c(COC(=O)[C@@H]2[C@H](/C=C(\Cl)C(F)(F)F)C2(C)C)cccc1-c1ccccc1`, the outcome was inactive.

On to `N#Cc1c[nH]cc1-c1cccc2c1OC(F)(F)O2`, for which the AC50 was 13.2 µM (active).

Turning to `CC(C)Nc1nc(Cl)nc(NC(C)C)n1`, the call was inactive.

Take `COCC(C)N(C(=O)CCl)c1c(C)csc1C` (stereo not drawn): the outcome was inactive.

On to `O=P(O)(O)CCCl`, for which the compound was classed as inactive.

Regarding `CCOC(=O)C(C)OC(=O)c1cc(Oc2ccc(C(F)(F)F)cc2Cl)ccc1[N+](=O)[O-]` (stereo not drawn), the AC50 is 11.7 µM (active).

For `N#CN=C1SCCN1Cc1ccc(Cl)nc1`, the call was inactive.
